Measurements from article PMC13494018.

B1: design_596_3e5f537c-0703-45f0-993f-ff416531349a_1970_dldesign_0_cycle1_af2pred (protein)
chain: DEEEKEKKLEEARKAKDEAEEALDKAMEKASPEEALELLEEYRKVSKEAQKLVKEEGVEGAAEAAKLLKEQKKYFEEKYKEL
B2: design_597_f3dcd2b3-c7aa-4b15-88bc-bbb8d01a18cd_323_dldesign_0_cycle1_af2pred (protein)
chain: EEVEKKLKELAEKVKKAKELAEKDPEKGIELAKEAIKEAQKLGKEADEETKKKLAEVAEEAVEVRFEALEKLVKS
B3: design_596_3e5f537c-0703-45f0-993f-ff416531349a_2173_dldesign_0_cycle1_af2pred (protein)
chain: SELKDLLSEAERARHKAEAIATRAKELAKYDPKEAKKIADEAKKVAEEAKKAAELAEKDPEKGKEAIKKVKEKVKKLEKKVKALEKKV
B4: design_597_f3dcd2b3-c7aa-4b15-88bc-bbb8d01a18cd_430_dldesign_0_cycle1_af2pred (protein)
chain: AVKEKLERAKKYAEETKKLAKELKKNPKFKKTAEEIEKEAEKVLEEAKKAAEKGDAEAVGEKATELRVLKTAAEQLLKAAK
B5: design_597_f3dcd2b3-c7aa-4b15-88bc-bbb8d01a18cd_63_dldesign_0_cycle1_af2pred (protein)
chain: GEAKAEELIKKAKEALREFAETGSLEALDKAEEYAEEISKFTPEVRAKAAEELEKVGEEGSPAARAVAKNLADYLK
B6: design_596_3e5f537c-0703-45f0-993f-ff416531349a_2330_dldesign_0_cycle1_af2pred (protein)
chain: EEALKKAEERYEKYGKKALELAEKVGLKEEVEEGIKDPSKMPEVIKKLEELGEENPEVRKDAYLAASYLQRAQQAYETKKKIEAA
B7: design_596_3e5f537c-0703-45f0-993f-ff416531349a_2102_dldesign_0_cycle1_af2pred (protein)
chain: AEAVAEEMLARIEEARDALTAADPTLADIADSIADAAKERMRAAAAEGRAEEVAEVGERAVRTLEHLAKLAK
B8: design_596_3e5f537c-0703-45f0-993f-ff416531349a_2108_dldesign_0_cycle1_af2pred (protein)
chain: DAVKKAAEEGKERVRRRAEREKKRVTPEARPEIEKAEEKGVKKVEEAAKGTVKEVANAAQEGITEVIEVGAENKIKA
B9: design_597_f3dcd2b3-c7aa-4b15-88bc-bbb8d01a18cd_271_dldesign_0_cycle1_af2pred (protein)
chain: DEAKKKAAEELAEAYEYVAEALALGKKTNEEAKKLAKEAKEEFKKYRDKAKALYKAGNYEEAYKEAKKAYEESKKKLEEIKKIAE
B10: design_597_f3dcd2b3-c7aa-4b15-88bc-bbb8d01a18cd_570_dldesign_0_cycle1_af2pred (protein)
chain: NAIKKEVEEHLAKAEEYTAKAIETASDPEKFKEYFEKMREEFGKALKAAKADPELKKLAEDKLMEAQMKVTEAKGEAARKKNN
B11: design_597_f3dcd2b3-c7aa-4b15-88bc-bbb8d01a18cd_98_dldesign_0_cycle1_af2pred (protein)
chain: AERVEAAGKIALARIDKAGKGTKEELAVASAQAMALVGVTAGASDEEIDAMVDKVEAAAKGANPVADAKKVLTAAIKELAAK
B12: design_596_3e5f537c-0703-45f0-993f-ff416531349a_2018_dldesign_0_cycle1_af2pred (protein)
chain: AAEKKAKAEAKKIVEEAAKIAKEKGYDEGMKYAYKASKELAEKYGKEYGAKAFEEAVDAIGDELAKKVKE
B13: design_596_3e5f537c-0703-45f0-993f-ff416531349a_2235_dldesign_0_cycle1_af2pred (protein)
chain: GLYEEAKKEAKEAFSYGIAYLSAVSAKDPSLAPEAEKELEEAFEKVEKALKDAKSGKNPEKALKEIKEIRDEWKEKLKEARA
B14: design_597_f3dcd2b3-c7aa-4b15-88bc-bbb8d01a18cd_135_dldesign_0_cycle1_af2pred (protein)
chain: MLTVMQAADIIIDKGAEEAKKAMVETALDVAKKYGIEAGRKAARTLSRIFKNAYGEEEGKEAEKEVLEALEKLEKE
B15: design_596_3e5f537c-0703-45f0-993f-ff416531349a_2320_dldesign_0_cycle1_af2pred (protein)
chain: KKVEELKKKMLEELEKIIEIAKTLPPEEAERLITFAKAARERGEKKGVRGLAKAALNVAFEASKYEETKEAAEKLEELANEIIKLT
B16: design_596_3e5f537c-0703-45f0-993f-ff416531349a_2079_dldesign_0_cycle1_af2pred (protein)
chain: MEKEELQRRLKETAEKLAEKHPEAAPAARLVIRVGEKANAEEVRKLLELTEKALGENWKEYAAEATEYAVEIEADILVKELK
B17: design_597_f3dcd2b3-c7aa-4b15-88bc-bbb8d01a18cd_362_dldesign_0_cycle1_af2pred (protein)
chain: AAEKAKKAADAFRAIAKAAKLALEDPEKGAAAIQAAVDAAKKESPEIAPYVAAVAEEKLAAVKAKLAAAAAA
B18: design_596_3e5f537c-0703-45f0-993f-ff416531349a_2087_dldesign_0_cycle1_af2pred (protein)
chain: MAEKLVEKAKAEMKKLVEEAKKGNPEEARKIRKEIIEKGKKALEEADTEEKKKAAEEIKKIAYKAVEEVLEAYGELLVK
B19: design_597_f3dcd2b3-c7aa-4b15-88bc-bbb8d01a18cd_601_dldesign_0_cycle1_af2pred (protein)
chain: SKAEEKAKELEEKLKKAEELAKKDPKKGAKYAKEIAKEARKAGKETGETEKFAKIADKAYQIAAEAEFKAK

Each binder was assayed against VTCN1, Q7Z7D3.
Sequence of VTCN1, Q7Z7D3 (Q7Z7D3 whole entry): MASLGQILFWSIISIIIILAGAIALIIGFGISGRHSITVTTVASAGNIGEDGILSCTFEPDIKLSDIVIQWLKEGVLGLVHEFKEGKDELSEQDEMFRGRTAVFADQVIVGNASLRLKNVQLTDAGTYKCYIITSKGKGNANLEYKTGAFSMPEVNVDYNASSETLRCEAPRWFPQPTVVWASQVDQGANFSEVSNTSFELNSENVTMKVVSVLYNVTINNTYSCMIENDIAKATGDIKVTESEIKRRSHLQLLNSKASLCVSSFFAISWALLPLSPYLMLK
B1 was tested, and the “binding in a display sort” value was “not found (inactive)”. B2 was tested, and the “binding in a display sort” value was “not found (inactive)”. In the case of B3, the “binding in a display sort” value is reported as “not found (inactive)”. With B4 the “binding in a display sort” value was “not found (inactive)”. With B5 the “binding in a display sort” value was “binds (active)”. With B6 the “binding in a display sort” value was “not found (inactive)”. For B7, the “binding in a display sort” value was “not found (inactive)”. B8 was tested, and the “binding in a display sort” value was “not found (inactive)”. For B9, the “binding in a display sort” value was “not found (inactive)”. With B10 the “binding in a display sort” value was “not found (inactive)”. In the case of B11, the “binding in a display sort” value is reported as “not found (inactive)”. With B12 the “binding in a display sort” value was “not found (inactive)”. B13 was tested, and the “binding in a display sort” value was “not found (inactive)”. B14 was tested, and the “binding in a display sort” value was “not found (inactive)”. B15 was tested, and the “binding in a display sort” value was “not found (inactive)”. In the case of B16, the “binding in a display sort” value is reported as “not found (inactive)”. In the case of B17, the “binding in a display sort” value is reported as “not found (inactive)”. For B18, the “binding in a display sort” value was “not found (inactive)”. In the case of B19, the “binding in a display sort” value is reported as “not found (inactive)”.
